Measurements taken from PubChem BioAssay (Tox21).
Records with an inconclusive call do not appear. Calls of active or inactive are those of the source. Unless noted, calls come from the whole dose curve; as a rule, active = well fitted curve in the direction sought with a large enough effect in the repeat runs; inconclusive = weak or mixed curves; inactive = no such curve, though single readings can be large; an effect the other way counts as inactive or inconclusive.

Columns and labels:
[1] = qHTS assay for small molecule agonists of the p53 signaling pathway (AID 651631; calls by dose curve; note: nearly all actives have a fitted effect of over 15% in size)
Outline: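 HCT-116 p53RE-bla reporter line, 16 h compound treatment at 37 °C, then fluorescence after 2 h with B/G FRET substrate.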

[2] = qHTS assay for small molecules that induce genotoxicity in human embryonic kidney cells expressing luciferase-tagged ATAD5 (AID 651632); note: nearly all actives have a fitted effect of over 15% in size
Outline: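 ATAD5-luc HEK293T, 2,000 cells/well; cpd or DMSO pin-transferred; 16 hr, 37C/5% CO2; Amplite 30 min RT; luminescence.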

[3] = qHTS assay for small molecule agonists of the p53 signaling pathway - cell viability (AID 651633; calls by dose curve;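 note: p53RE-bla HCT reporter cells with a stable beta-lactamase p53 reporter; series mostly up to about 83 µM; nearly all actives have a fitted effect of over 30% in size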)
Outline: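 p53RE-bla cells were treated with compound for 16 hours at 37 C. Cytotoxicity was then measured as CellTiter-Glo luminescence after 30 min at room temperature.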

[4] = qHTS assay for small molecules that induce genotoxicity in human embryonic kidney cells expressing luciferase-tagged ATAD5 - cell viability (AID 651634; calls by dose curve; note: nearly all actives have a fitted effect of over 25% in size)
Outline: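 Fluorescence from CellTiter-Fluor, reporting protease activity within live cells, served as the viability read-out. HEK293T cells carrying luciferase-tagged ATAD5 had been treated with compound for 15.5 hr at 37C.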

[5] = qHTS assay to test for compound auto fluorescence at 535 nm (green) in HepG2 cells (AID 720675)
[6] = qHTS assay to test for compound auto fluorescence at 460 nm (blue) in HEK293 cells (AID 720678)
Outline: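 Blue read-out at excitation 405 nm and emission 460 nm follows overnight compound exposure of HEK293 cells at 37C in 5% CO2. Activity is given as auto fluorescence equivalency to triamterene.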

[7] = qHTS assay to test for compound auto fluorescence at 590 nm (red) in HEK293 cells (AID 720679)
Outline: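 Red channel, Ex/Em 540/590nm; signal expressed as equivalency to Rose Bengal sodium. HEK293, 2,000 cells/well, 10% dialyzed FBS; 23 nL compound pinned after 4-5 hr attachment; overnight 37C/5% CO2 before reading.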

[8] = qHTS assay to test for compound auto fluorescence at 535 nm (green) in HEK293 cells (AID 720680)
[9] = qHTS assay to test for compound auto fluorescence at 535 nm (green) in HEK293 cell free culture (AID 720682)
Outline: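 Steps: dispense DMEM/10% FBS into empty wells; pin in compound or DMSO; measure fluorescence at 485/535 nm. Values are fluorescein equivalents.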

[10] = qHTS assay to test for compound auto fluorescence at 590 nm (red) in HEK293 cell free culture (AID 720683)
Outline: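 Cell-free wells of DMEM with 10% FBS received compound, and intrinsic fluorescence was read at excitation/emission 540/590 nm. Values expressed as equivalence to Rose Bengal sodium.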

[11] = qHTS assay to test for compound auto fluorescence at 590 nm (red) in HepG2 cell free culture (AID 720684)
Outline: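 Compounds are added to culture medium (MEM, 10% FBS) lacking cells, then fluorescence is read at excitation 540 nm, emission 590 nm, with Rose Bengal sodium as the equivalency standard.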

[12] = qHTS assay to test for compound auto fluorescence at 460 nm (blue) in HepG2 cell free culture (AID 720685)
Outline: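 Compound (23 nL) or DMSO pinned into cell-free MEM with 10% FBS; blue fluorescence read at 405/460 nm excitation/emission, expressed as auto-fluorescence equivalency to triamterene.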

[13] = qHTS assay to test for compound auto fluorescence at 535 nm (green) in HepG2 cell free culture (AID 720686)
[14] = qHTS assay to test for compound auto fluorescence at 460 nm (blue) in HepG2 cells (AID 720687)
Outline: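 HepG2 cells in MEM with 10% FBS, attached overnight at 37 C, were exposed to compound or DMSO for 1 hr at 37 C, 5% CO2. Blue fluorescence was read at 405/460 nm, with triamterene as reference fluorophore.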

[15] = target: Glucocorticoid receptor (Homo sapiens) (UniProt P04150); experiment: qHTS assay to identify small molecule agonists of the glucocorticoid receptor (GR) signaling pathway (AID 720691; active = well fitted activation curve with a large enough effect in the signal ratio in the repeat runs, not every such curve was filed as active; the % refers to the signal ratio)
Sequence of Glucocorticoid receptor (Homo sapiens) (P04150 whole entry, looked up): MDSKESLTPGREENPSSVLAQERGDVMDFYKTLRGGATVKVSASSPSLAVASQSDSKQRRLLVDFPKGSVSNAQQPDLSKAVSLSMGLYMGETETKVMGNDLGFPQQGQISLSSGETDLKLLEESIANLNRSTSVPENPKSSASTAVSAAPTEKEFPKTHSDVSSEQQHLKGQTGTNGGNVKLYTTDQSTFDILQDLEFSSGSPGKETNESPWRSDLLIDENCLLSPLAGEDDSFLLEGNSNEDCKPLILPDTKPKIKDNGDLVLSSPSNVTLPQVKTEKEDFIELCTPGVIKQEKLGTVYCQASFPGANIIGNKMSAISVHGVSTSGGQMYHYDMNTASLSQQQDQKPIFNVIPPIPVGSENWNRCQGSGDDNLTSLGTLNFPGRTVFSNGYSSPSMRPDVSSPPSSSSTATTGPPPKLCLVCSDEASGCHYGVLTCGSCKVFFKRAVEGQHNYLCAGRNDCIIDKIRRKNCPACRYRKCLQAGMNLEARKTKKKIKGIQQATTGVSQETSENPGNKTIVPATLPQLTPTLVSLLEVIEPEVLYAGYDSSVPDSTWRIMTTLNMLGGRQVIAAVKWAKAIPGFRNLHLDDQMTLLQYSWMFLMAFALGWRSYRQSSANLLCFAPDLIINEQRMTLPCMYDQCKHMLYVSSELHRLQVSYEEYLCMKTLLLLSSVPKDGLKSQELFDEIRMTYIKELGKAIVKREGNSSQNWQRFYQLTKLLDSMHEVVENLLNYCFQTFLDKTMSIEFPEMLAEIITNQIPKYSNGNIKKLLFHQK
Outline: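 Fluorescence intensity from LiveBLAzer B/G FRET substrate (2 h, room temperature) reports beta-lactamase expression driven by the glucocorticoid response element in GR-bla HeLa cells after 18 h compound exposure at 37 C.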

[16] = target: Glucocorticoid receptor (Homo sapiens) (UniProt P04150); experiment: qHTS assay to identify small molecule antagonists of the glucocorticoid receptor (GR) signaling pathway (AID 720692; active = well fitted inhibition curve with a large enough effect in the signal ratio in the repeat runs, not every such curve was filed as active; the % refers to the signal ratio)
Outline: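 HeLa GR-bla cells; cmpd + dex 5 nM final, 18 h 37 C; LiveBLAzer B/G FRET substrate 2 h RT; fluorescence intensity read. Antagonist mode, qHTS.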

[17] = qHTS assay for small molecule disruptors of the mitochondrial membrane potential - cell viability (AID 720634; calls by dose curve;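 note: human HepG2 liver cancer cells; series mostly up to about 83 µM; nearly all actives have a fitted effect of over 20% in size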)
Outline: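 Cells: HepG2, 2,000/well, attached overnight. Compound 1 hr, 37 C/5% CO2. +m-MPI dye, +CellTiter-Glo 30 min RT. Readout: luminescence (ATP).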

[18] = qHTS assay to test for compound auto fluorescence at 590 nm (red) in HepG2 cells (AID 720674)
Outline: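 Fluorescence at 590 nm emission following 540 nm excitation was recorded from HepG2 wells one hour after compound transfer, with DMSO-only wells as vehicle and Rose Bengal sodium equivalency as the scale.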

[19] = qHTS assay to test for compound auto fluorescence at 460 nm (blue) in HEK293 cell free culture (AID 720681)
Outline: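 Compounds were added to cell-free DMEM with 10% FBS and fluorescence read directly. The blue channel used 405 nm excitation and 460 nm emission, with triamterene as the reference fluorophore.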

[20] = qHTS assay for small molecule disruptors of the mitochondrial membrane potential (AID 720635)
Outline: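 HepG2 cells exposed to compound 1 hr at 37C, then Mito-MPS dye 30 min. Ratio read of aggregate (540/590 nm) versus monomer (490/535 nm) fluorescence.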
% is set by controls: 0 for no effect and ±100 for the full control effect.

CCNC(=O)C(C)OC(=O)Nc1ccccc1 (centres undefined)
inactive: Potency [1] | Potency [2] | outcome [3] | outcome [4] | outcome [5] | outcome [6] | outcome [7] | outcome [8] | outcome [9] | outcome [10] | outcome [11] | outcome [12] | outcome [13] | outcome [14] | Potency [15] | outcome [16]

CCCCCCCCOCCC#N
inactive: Potency [1] | outcome [3] | outcome [4] | outcome [17] | outcome [18] | outcome [5] | outcome [6] | outcome [7] | outcome [8] | outcome [19] | outcome [9] | outcome [10] | outcome [11] | outcome [12] | outcome [13] | outcome [14]

CC(C)OC(=O)C(C(=O)OC(C)C)=C1SC=CS1
inactive: Potency [1] | Potency [2] | outcome [3] | outcome [4] | outcome [18] | outcome [5] | outcome [6] | outcome [7] | outcome [9] | outcome [10] | outcome [11] | outcome [12] | outcome [13] | Potency [15] | outcome [16]

CCCCCCCC(=O)N(C)C
inactive: Potency [1] | Potency [2] | outcome [3] | outcome [4] | outcome [5] | outcome [6] | outcome [7] | outcome [8] | outcome [19] | outcome [9] | outcome [10] | outcome [11] | outcome [12] | outcome [13]

COc1ccc2cc(CCC(C)=O)ccc2c1
inactive: Potency [1] | outcome [3] | outcome [4] | outcome [17] | fluorescence, relative to Rose Bengal [18] -0.0879% [at 18.6 µM] | fluorescence, % of fluorescein control [5] -0.11% [at 18.6 µM] | fluorescence, % of triamterene [6] 0.0581% [at 18.6 µM] | fluorescence, % of fluorescent control [7] 0.875% [at 18.6 µM] | fluorescence, % of fluorescein [8] -0.0683% [at 18.6 µM] | fluorescence, % of fluorescent control [19] -0.26% [at 18.6 µM] | activity change [9] -0.0416% [at 18.6 µM] | fluorescence, % of fluorescent control [10] 0.474% [at 18.6 µM] | fluorescence, % of Rose Bengal [11] -0.0935% [at 18.6 µM] | fluorescence, % of fluorescent control [12] 0.0413% [at 18.6 µM] | fluorescence, % of fluorescein control [13] -0.0938% [at 18.6 µM] | Potency [15]

CCCCCCC(O)CO (centres undefined)
inactive: Potency [1] | Potency [2] | outcome [3] | outcome [4] | outcome [18] | outcome [5] | outcome [6] | outcome [7] | outcome [19] | outcome [9] | outcome [10] | outcome [11] | outcome [12] | outcome [13] | outcome [14] | Potency [15] | outcome [16]

CCCCCC(=O)CC
inactive: Potency [1] | Potency [2] | outcome [3] | outcome [4] | outcome [18] | outcome [5] | outcome [6] | outcome [7] | outcome [9] | outcome [10] | outcome [11] | outcome [12] | outcome [13] | outcome [14]

COC(=O)C(c1ccccc1Cl)N1CCc2sccc2C1 (centres undefined)
inactive: Potency [1] | Potency [2] | outcome [4] | outcome [17] | Potency [20] | outcome [18] | outcome [5] | outcome [6] | outcome [7] | outcome [8] | outcome [19] | outcome [9] | outcome [10] | outcome [11] | outcome [12] | outcome [13] | outcome [16]

C/C=C(\C)C=O
inactive: Potency [1] | Potency [2] | outcome [3] | outcome [4] | outcome [18] | outcome [5] | outcome [6] | outcome [7] | outcome [8] | outcome [9] | outcome [10] | outcome [11] | outcome [12] | outcome [13]
